Source: PubChem BioAssay AID1063 (University of Pittsburgh Molecular Library Screening Center, 2008)
In all, about 200,000 compounds went through this assay and about 18,000 (9%) were called active. This is one part of a sample in which actives are shown more often than they occur. No stated cut-off is given here; in the data, active means inhibition above about 50%; inactive means the rest.

Assay: antileishmanial activity against promastigotes – primary screen (AID 1063);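 further: promastigotes grown with compound for 44 hours at 28 °C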
Details: Leishmania major promastigotes, resazurin fluorescence viability; at 10 µM; hits give high values

Compound	inhibition
CC(NC(=S)NC1CCCCC1)C(c1ccccc1)N1CCOCC1 (stereo not given)	1.15% (inactive)
Cc1cc(N2CCN(C)CC2)nc2ccc(NC(=S)N3CCOCC3)cc12	6.8% (inactive)
CCCCC(CCC(=O)Nc1ccc(C(=O)OCC)cc1)C(=O)O (stereo not given)	-9.84% (inactive)
CSc1nc2c(c(=O)[nH]1)C(c1cccc(Cl)c1Cl)CC(=O)N2 (stereo not given)	-5.68% (inactive)
O=C(Nc1ccc2c(c1)CCC2)c1cccc(S(=O)(=O)Nc2ccccc2Cl)c1	95.5% (active)
Cc1ccc(-n2c(SCC(=O)Nc3ncc(Cl)cc3Cl)nc3ccccc32)cc1	89.5% (active)
CCC1CCCCN1S(=O)(=O)Cc1ccccc1Cl (stereo not given)	3.99% (inactive)
COc1ccc(N2CCN(C(c3cc4ccc(C)cc4[nH]c3=O)c3nnnn3C3CCCC3)CC2)cc1 (stereo not given)	75.4% (active)
COc1ccc(C)cc1NC(=O)c1ccc(-c2ccc(C(C)=O)cc2)o1	-4.3% (inactive)
CNS(=O)(=O)c1cnccc1N1CCN(c2cccc(C)c2)CC1	8.07% (inactive)
CC(=O)Nc1ccc(S(=O)(=O)Nc2nccc(/C=C/c3ccccc3F)n2)cc1	-6.64% (inactive)
C/C(CCc1ccccc1)=N\NC(=O)c1ccc(CN2CCOCC2)cc1	-3.42% (inactive)
Cc1cccc(NC(=S)N2CCC(c3nc4ccccc4s3)CC2)c1	-0.22% (inactive)
CCOC(=O)Cc1csc(NC(=O)CSc2nc(C)cc(=O)[nH]2)n1	-12.1% (inactive)
Cc1csc(OCC(=O)Nc2ccc(C)c(C)c2)n1	-3.8% (inactive)
Cc1cc(F)ccc1S(=O)(=O)Nc1ncnc2scc(-c3ccc(F)cc3)c12	64.1% (active)
COc1ccc(C)cc1-n1nnnc1SCc1nc2ccccc2c(=O)[nH]1	2.27% (inactive)
CC1CC(C)(C)NC(=S)N1CCC(=O)N1CCN(Cc2ccccc2)CC1 (stereo not given)	0.54% (inactive)
COc1ccc(OCC(=O)N2CCN(C(=O)COc3ccccc3)CC2)cc1	-5.93% (inactive)
COc1ccccc1OCc1ccc(C(=O)N2CCN(C)CC2)o1	-7.4% (inactive)
COc1ccc(-c2csc(NC(=O)c3ccc(N4C(=O)CCC4=O)cc3)n2)cc1OC	6.8% (inactive)
CC(C)CC[n+]1ccn(C2=C([O-])c3ccccc3C(=O)/C2=N\S(=O)(=O)c2ccccc2)c1	77.1% (active)
O=C(c1ccc(S(=O)(=O)c2ccccc2)cc1)N1CCCCCC1	55.1% (active)
O=C(COC(=O)c1c2c(nc3ccccc13)/C(=C\c1cccs1)CCC2)Nc1ccccc1Cl	27.8% (inactive)
CC(=O)c1c(O)cc2n(c1=O)-c1ccc(Cl)cc1C2(C)C	-6.77% (inactive)
